# Bioassay records (PubChem)
# Cav32 inh: Cav3.2 calcium influx blockers – cell-based, Fluo-4 calcium fluorescence, FDSS, MLSMR library, primary screen. Voltage-dependent T-type calcium channel subunit alpha-1H (Homo sapiens), O95180. Cav3.2-expressing cells; stronger effect = lower value. B-score at 10 µM. 100,000 tested, 4% active. AID 449739, 2010;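 active = single-dose well whose peak fluorescence ratio is a statistical outlier from its plate by either plate-standardised score or position-corrected B-score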
# Target sequence (O95180 whole entry, looked up): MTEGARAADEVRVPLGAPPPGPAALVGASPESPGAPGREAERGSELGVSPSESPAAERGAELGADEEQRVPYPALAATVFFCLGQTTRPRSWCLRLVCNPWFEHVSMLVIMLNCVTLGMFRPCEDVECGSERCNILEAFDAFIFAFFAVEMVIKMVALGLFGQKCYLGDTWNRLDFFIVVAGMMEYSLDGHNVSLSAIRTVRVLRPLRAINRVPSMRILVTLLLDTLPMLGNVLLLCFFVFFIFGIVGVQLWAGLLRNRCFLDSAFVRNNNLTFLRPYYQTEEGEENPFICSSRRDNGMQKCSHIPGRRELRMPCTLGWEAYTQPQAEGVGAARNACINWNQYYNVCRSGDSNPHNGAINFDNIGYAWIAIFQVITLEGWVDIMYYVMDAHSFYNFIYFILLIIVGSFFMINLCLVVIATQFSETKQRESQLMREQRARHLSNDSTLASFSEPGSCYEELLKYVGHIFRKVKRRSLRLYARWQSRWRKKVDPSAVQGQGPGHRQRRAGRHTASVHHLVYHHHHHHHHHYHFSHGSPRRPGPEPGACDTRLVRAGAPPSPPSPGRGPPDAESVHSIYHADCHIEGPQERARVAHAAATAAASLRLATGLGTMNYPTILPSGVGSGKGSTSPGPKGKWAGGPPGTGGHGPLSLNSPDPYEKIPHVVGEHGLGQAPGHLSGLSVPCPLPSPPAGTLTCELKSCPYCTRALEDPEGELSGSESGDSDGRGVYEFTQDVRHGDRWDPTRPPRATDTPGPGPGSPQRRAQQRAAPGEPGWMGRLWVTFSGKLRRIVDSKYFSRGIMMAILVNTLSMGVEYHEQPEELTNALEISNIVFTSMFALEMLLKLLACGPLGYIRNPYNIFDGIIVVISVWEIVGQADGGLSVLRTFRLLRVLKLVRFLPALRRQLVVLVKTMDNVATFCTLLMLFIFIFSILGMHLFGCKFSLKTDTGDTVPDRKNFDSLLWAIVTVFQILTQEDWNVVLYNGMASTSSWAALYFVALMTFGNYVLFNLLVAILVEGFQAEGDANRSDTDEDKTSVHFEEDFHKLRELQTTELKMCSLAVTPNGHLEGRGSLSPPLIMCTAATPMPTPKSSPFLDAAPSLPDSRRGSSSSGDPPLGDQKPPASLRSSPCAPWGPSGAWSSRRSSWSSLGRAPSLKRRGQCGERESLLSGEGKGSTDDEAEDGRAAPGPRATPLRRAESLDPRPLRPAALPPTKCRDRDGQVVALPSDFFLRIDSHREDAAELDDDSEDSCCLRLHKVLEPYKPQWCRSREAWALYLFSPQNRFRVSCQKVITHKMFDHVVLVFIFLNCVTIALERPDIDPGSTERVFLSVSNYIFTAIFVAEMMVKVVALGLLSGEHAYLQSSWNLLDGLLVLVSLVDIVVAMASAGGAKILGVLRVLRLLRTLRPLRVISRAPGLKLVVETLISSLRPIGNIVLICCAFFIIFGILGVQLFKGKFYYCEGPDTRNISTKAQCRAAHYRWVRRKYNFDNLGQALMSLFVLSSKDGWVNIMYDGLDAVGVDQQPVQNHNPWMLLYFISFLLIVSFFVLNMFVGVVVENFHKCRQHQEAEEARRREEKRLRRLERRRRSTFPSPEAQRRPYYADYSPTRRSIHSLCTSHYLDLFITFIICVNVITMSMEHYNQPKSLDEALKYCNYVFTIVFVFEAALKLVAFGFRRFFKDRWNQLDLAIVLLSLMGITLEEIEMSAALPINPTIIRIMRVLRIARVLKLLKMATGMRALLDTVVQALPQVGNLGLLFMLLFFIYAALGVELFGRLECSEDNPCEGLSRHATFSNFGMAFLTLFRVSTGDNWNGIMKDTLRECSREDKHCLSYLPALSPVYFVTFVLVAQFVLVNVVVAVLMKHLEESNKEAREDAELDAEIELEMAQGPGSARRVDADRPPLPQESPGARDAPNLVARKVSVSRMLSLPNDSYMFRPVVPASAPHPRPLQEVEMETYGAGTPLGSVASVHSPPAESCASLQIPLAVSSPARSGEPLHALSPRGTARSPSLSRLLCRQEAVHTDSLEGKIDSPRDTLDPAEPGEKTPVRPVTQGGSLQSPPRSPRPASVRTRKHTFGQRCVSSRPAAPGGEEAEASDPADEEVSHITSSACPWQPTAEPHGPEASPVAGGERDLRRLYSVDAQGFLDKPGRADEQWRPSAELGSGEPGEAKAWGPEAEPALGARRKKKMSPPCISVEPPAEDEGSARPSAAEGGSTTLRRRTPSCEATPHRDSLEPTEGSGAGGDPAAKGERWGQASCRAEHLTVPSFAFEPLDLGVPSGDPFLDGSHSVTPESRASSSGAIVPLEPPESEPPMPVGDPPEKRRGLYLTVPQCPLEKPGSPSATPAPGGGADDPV
# CYP2C9 act: human CYP2C9 activators, primary screen, biochemical, luminescence; recombinant CYP2C9, luciferin-H conversion; stronger effect = higher value; factor 1 = untreated enzyme, 0 = blocked; activation factor at 5 µM; Cytochrome P450 2C9 (Homo sapiens), P11712; 96,000 tested, 1.4% active;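 active = activation factor of 2 or more for CYP2C9 at a 5 µM dose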;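 note: 0 = sulfaphenazole-blocked wells and 1 = vehicle-only wells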
# CYP2C19 inhib: blockers of cytochrome P450 2C19 activity – biochemical, luminescence, ADME assay, primary screen. P33261. CYP2C19 Supersomes, luciferin-H EGE luminescence, 30 min. inhibition, % at 5 µM. 96,000 tested, 21% active. AID 778, 2007;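 active = CYP2C19 inhibition above a set limit at 5 µM in the primary screen, cut at about 50% in these data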;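 note: plate controls were negative control wells for no effect and 2.5 mM tranylcypromine positive control for full effect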
# CYP2C19 act: human CYP2C19 activators, primary screen, biochemical, luminescence; activation factor at 5 µM; recombinant CYP2C19, luciferin-H EGE luminescence; stronger effect = higher value; 0 = fully inhibited enzyme, 1 = untreated enzyme; 96,000 tested, under 10 active; Cytochrome P450 2C19 (Homo sapiens), P33261;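 active = activation factor of at least 2 at 5 µM in the primary screen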;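 note: 0 = wells with 2.5 mM tranylcypromine and 1 = vehicle-only wells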
# CYP2C9 inh: blockers of cytochrome P450 2C9 activity – biochemical, luminescence, ADME assay, primary screen; P11712; inhibition, % at 5 µM; 96,000 tested, 20% active; CYP2C9 Supersomes, luciferin-H conversion; AID 777, 2007;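 active = blocking of liver enzyme CYP2C9 beyond about 50% at 5 µM, limit read from the data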
# * = called active by the depositor; . = not tested or not shown. Hits are enriched below; roughly 27% of the tested compounds scored in any of these assays.
SMILES,Cav32 inh,CYP2C9 act,CYP2C19 inhib,CYP2C19 act,CYP2C9 inh
O=c1c2ccccc2nc2n1CCN2Cc1ccc(Cl)cc1,-0.35,0.3,74*,0.3,67*
CC(C)(C)n1ncc2c(=O)n(CC(=O)Nc3ccc4c(c3)OCCO4)cnc21,-1.9,0.9,-7,1.1,15
COc1ccc(C(=O)Oc2ccc(/C=N/O)cc2)cc1,-1.8,1.1,5,0.9,-11
CCOC(=O)CC(=O)CSc1nc2c(C)c(C)ccc2cc1C,-0.83,0.5,61*,0.4,54*
CCn1c(COc2ccccc2C)nc2ccccc21,-3,.,.,.,.
Cc1nc2c(C(=O)N3CCN(c4ccccn4)CC3)cnn2c(C)c1Cc1cccc(Cl)c1,-2.2,0.3,98*,0,74*
Cc1nnc(SCC(=O)Nc2ncc(Cc3ccc(F)cc3)s2)n1N,.,0.8,5,0.9,20
COc1ccccc1N1CCN(C(=O)C(C)N(c2ccccc2)S(C)(=O)=O)CC1 (stereo unspecified),0.84,0.9,0,1,8
CC1Cc2ccccc2N1CC(=O)NC(=O)NCc1ccco1 (stereo unspecified),0.14,0.4,83*,0.2,55*
O=C(OC1CCOC1=O)c1cc(-c2ccc(Br)cc2)nc2ccccc12 (stereo unspecified),0.53,0.5,0,1,52*
COc1cccc(N2CCN(C(=O)NC3CCCCC3)CC2)c1,1.5,0.4,30,0.7,56*
Cc1c(CNC(=O)c2nn3c(c2Cl)NC(c2ccccc2)CC3C(F)(F)F)cnn1C (stereo unspecified),-0.022,0.6,33,0.7,44
Cc1sc(-n2c(C)cc(C=O)c2C)c(C(=O)O)c1C,0.012,0.9,-8,1.1,8
Cn1cc(S(=O)(=O)CC(=O)N2CCc3ccccc32)c2ccccc21,0.039,0.6,67*,0.3,42
COc1cc2c3c(c1)C1(C(=O)N3C(C)(C)C=C2C)C(C#N)=C(N)Oc2cc(O)ccc21 (stereo unspecified),-2.2,0.1,51*,0.5,89*
O=C(Nc1cccc(Cl)c1)N1CCSc2cc(Cl)ccc21,-1.4,0.9,-6,1.1,6
Clc1ccc(Oc2nc(N3CCOCC3)nc(N3CCOCC3)n2)cc1,0.11,1,2,1,4
O=C(CN1CCN(c2ncc(C(F)(F)F)cc2Cl)CC1)N1CCN(c2ncc(C(F)(F)F)cc2Cl)CC1,-3.2*,0.2,62*,0.4,82*
CCCCc1ccc(-c2nc(-c3ccncc3)no2)cc1,-0.49,0.3,84*,0.2,67*
O=C(Cn1cc(C(=O)c2cccs2)c2ccccc21)NCc1ccc2c(c1)OCO2,-3,0.3,64*,0.4,73*
CN(C)/C=C(/C#N)C(=O)c1cccc(Oc2ccc(C(C)(C)C)cc2)c1,-1.3,0.5,78*,0.2,50
Cc1ccc(C)c(NC(=O)Cn2nc(-c3ccccc3)nc2-c2ccccc2)c1,-0.36,1.2,20,0.8,-20
O=C1C2C(C(=O)N1Cc1cccnc1)C1C=CC2C12CC2 (stereo unspecified),1,1,66*,0.3,-1
COc1ccc(NC(=O)CN(c2cccc(C(F)(F)F)c2)S(C)(=O)=O)cc1OC,-0.32,0.7,40,0.6,31
COc1cccc(C(=O)C2CN(c3ccccc3)CC2c2ccc(Cl)cc2)c1 (stereo unspecified),0.13,0.8,4,1,22
O=C(c1ccc(F)cc1)N1CCN(c2cc(=O)[nH]nc2-c2ccccc2)CC1,0.21,1.1,-13,1.1,-15
Cn1c(C(N)=O)cnc1Sc1ncc(C(F)(F)F)cc1Cl,1,1.7,2,1,-74
Cc1cc(=O)oc2cc(OCC(=O)NCCc3nc4ccccc4[nH]3)ccc12,-2.2,0.5,24,0.8,46
C/C(=N\OC(=O)c1ccc(OC(C)C)cc1)c1ccc(C)c(C)c1,-2.4,0.4,56*,0.4,56*
CC(C)COC(=O)c1cc(-c2ccc(/C=N/n3cnnc3)o2)ccc1Cl,-0.33,0.6,23,0.8,38
